Hits are enriched below; roughly 21% of the tested compounds scored in any of these assays.
Pf growth 96h = P. falciparum growth inhibition at 96 hours; P. falciparum luciferase reporter growth, 96 h; Potency, µM (doses to about 28.7 µM), for inactives: at the highest dose activity change, negative = inhibition, most hits filed as inhibitors; 320,000 tested, 6.9% active; active = well fitted inhibition curve with a large enough effect; inconclusive = small, poorly fitted or top-dose-only effect, or another doubt; inactive = no such curve, though single readings can be large or run the other way; note: potency is the fitted concentration of half-maximal effect; % is set by controls: 0 for no effect and ±100 for the full control effect
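Erythrocytes infected with luciferase-expressing P. falciparum were dispensed at 2% hematocrit and 0.05% parasitemia (final), then incubated with compounds 96 hours at 37 C in 5% CO2. Luminescence after detection reagent addition reported growth.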
NS1 function inh = blocks influenza NS1 protein function; Potency, µM (top dose mostly 46.1 µM), for the others: at the top dose activity, positive = more growth; 270,000 tested, 0.4% active; AID 2326; note: potency is the fitted concentration of half-maximal effect; actives are rising curves; nearly all actives have a fitted effect of over 50% in size
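S. cerevisiae expressing influenza A NS1, grown in glucose, washed, then diluted 1:100 into pH 6.0 -URA galactose medium with 23 nl compound. Growth recovery read as OD600; NS1-free strain serves as control.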
Pf growth 48h = P. falciparum growth inhibition at 48 hours (one generation); P. falciparum luciferase growth in erythrocytes, 48 h; Potency, µM (series often up to 28.7 µM), without a hit: at the top dose activity change, negative = inhibition, actives largely listed as inhibitors; 310,000 tested, 5.9% active; AID 504832; active = well fitted inhibition curve with a large enough effect; inconclusive = small, poorly fitted or top-dose-only effect, or another doubt; inactive = no such curve, though single readings can be large or run the other way; note: potency is the fitted concentration of half-maximal effect; % is set by controls: 0 for no effect and ±100 for the full control effect
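Read-out is firefly luciferase luminescence from an integrated reporter in P. falciparum, so falling signal marks reduced parasite growth. Infected erythrocytes were at 2% hematocrit and 0.1% parasitemia (final) in Albumax-supplemented RPMI 1640.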
Shiga toxin inh = Shiga toxin inhibition. Vero cells, Shiga toxin protein synthesis inhibition reporter. inhibition, % at 38.7 µM. 290,000 tested, 9.2% active. AID 2315; in the data active = inhibition mostly above about 28%, no sharp cut-off; inactive = mostly below about 43%; note: 0% is about no effect
Cycloheximide cs = counter-screen for Shiga toxin inhibitors: cycloheximide protein synthesis inhibition. 300,000 tested, 12% active. AID 2314. cell reporter, cycloheximide protein synthesis inhibition counterscreen. max response, %; in the data active = max response mostly above about 13%, no sharp cut-off; inactive = mostly below about 14%; note: read at 38.3 µM for the half of the compounds with a filed dose; 0% is about no effect
SARS PLP yeast = inhibitors of SARS-CoV papain-like protease in yeast; AID 485353; S. cerevisiae expressing SARS-CoV PLpro, growth rescue; Potency, µM (highest dose often 32.9 µM), for inactives: at the top dose activity, positive = growth rescue, most hits filed as activators; 330,000 tested, 0.19% active; note: potency is the fitted concentration of half-maximal effect; 0% is about no effect; nearly all actives have a fitted effect of over 55% in size
Active calls of the source: *; i = inactive; ? = inconclusive; / = no result given; + = active, no number. Unless noted, calls come from the whole dose curve.

SMILES	Pf growth 96h	NS1 function inh	Pf growth 48h	Shiga toxin inh	Cycloheximide cs	SARS PLP yeast
Cc1cc2ncc(S(=O)(=O)c3ccccc3)c(N)n2n1	?	/	?	-12	-2	3%
COc1ccc(C(=O)N2CCc3cc(OC)c(OC)cc3C2c2cccc([N+](=O)[O-])c2)cc1OC (stereo not given)	?	0%	13µM*	-2	5	7%
COc1ccc(/C=C/C(=O)Nc2ccc(S(=O)(=O)N3CCOCC3)cc2)c(OC)c1	9.3µM*	/	9.3µM*	/	/	0%
CCCn1c(-c2ccc(OC)cc2)nc2nc3ccccc3nc21	3.7µM*	-13%	9%	3	11	-8%
CCOC(=O)c1sc(=NC(=O)c2cccs2)n(C)c1C	i	/	i	96*	48*	0%
COc1ccc(NC(=O)c2cncc(Br)c2)c(S(=O)(=O)N2CCOCC2)c1	10µM*	0%	?	-15	-2	-1%
COc1ccc(CNC(=O)C2CC(c3cc(C(F)(F)F)cc(C(F)(F)F)c3)=NO2)cc1 (stereo not given)	36%	3%	38%	-5	-3	-3%
Cn1c(SCCCC(=O)c2ccc(Br)cc2)nnc1-c1ccncc1	8.3µM*	-3%	/	8	-2	3%
CC(C)(C)c1ccc(C(=O)NC(=S)N2CCCC2)cc1	5%	-22%	?	28	32*	-4%
COc1ccc(C(=O)NNC(=O)c2cccc(F)c2)cc1	84%	7%	46%	68*	26*	2%
N#Cc1cc(-c2ccccc2)cnc1Sc1ccccc1	41%	11%	30%	55*	27*	-6%
CNc1ccc(Br)cc(C(=O)/C=C/c2ccc(OC)cc2)c1=O	19%	?	4%	+	21*	20%
O=S(=O)(NCc1csc(-c2ccccc2)n1)c1ccc(Cl)s1	?	-156%	-16%	-6	5	-56%
CCN1CCN(CCCOc2ccc(-c3ccccc3)cc2)CC1	21%	-5%	-67%	70*	37*	-5%
CC1C=CCC2C(=O)N(c3cccc(C(=O)NCc4ccccc4)c3)C(=O)C12 (stereo not given)	0%	1%	-12%	-4	-5	0%
Cc1nc2ccc(Cl)cc2nc1C	8%	8%	13%	5	1	2%
COc1cc(NS(=O)(=O)c2ccc(NC(=O)/C(=C\c3ccccc3OC)NC(=O)c3ccccc3)cc2)nc(OC)n1	23%	27%	6%	2	-3	-1%
COc1ccc2c(c1)C(=O)/C(=C/C=C/c1ccccc1)CC2	2.3µM*	-13%	?	+	21*	3%
COc1ccc(NC(=O)c2cnc(SC)nc2C)c(OC)c1	23%	5%	-6%	16	-1	0%
CCNC(=S)N(CCc1c(C)[nH]c2ccc(C)cc12)Cc1cccnc1	?	5%	?	5	0	-1%
CSc1ccc2c(c1)C(N1CCN(C)CC1)Cc1ccccc1S2 (stereo not given)	?	-69%	?	-4	-4	-1%
Cc1nc(NCCc2ccccc2)sc1C(=O)N(C)C	120%	-7%	91%	58*	37*	1%
O=C(C1=C(O)C(=O)N(c2ncccn2)C1c1cccc(Cl)c1)c1ccco1 (stereo not given)	-11%	18%	21%	18	8	/
C=C[C@@H]1C[C@@]1(C)[C@@H](NP(=O)(c1ccccc1)c1ccccc1)c1ccccc1	?	-4%	?	-22	-5	11%
Cc1ccc(CCSc2ccc(F)cc2)cn1	?	-1%	22%	64*	15*	-1%
Cc1ccccc1CSc1nnc(-c2cnccn2)n1C	55%	-4%	48%	57*	31*	-1%
CC1Cc2ccccc2N1CC(=O)Nc1ccc2c(c1)OCCCO2 (stereo not given)	12µM*	/	?	/	/	6%
COc1cccc(N2CCN(S(=O)(=O)c3cc4c(cc3Cl)NC(=O)CO4)CC2)c1	?	-4%	23%	-2	-4	1%
CC(C(=O)OCc1nnc(-c2ccccc2)o1)N1C(=O)c2ccccc2C1=O (stereo not given)	10%	-58%	36%	92*	32*	8%
